# Data reported in paper PMC11062922 (Nature Chemical Biology, 2023).
# Like-named read-outs stand apart in the source and are kept apart here.
# How the values were obtained:
# ACVR2B = tested on: ACVR2B; parameters: species or system human, MV4-11 + K-562 + COLO205 + SK-N-BE2 + OVCAR-8; conditions: read-out: apparent Kd, n = 1
# AAK1 = conditions: compound concentrations:3nM, 10nM, 30nM, 100nM, 300nM, 1000nM, 3000nM, 30000nM,R2:0.99102510116180997,slope:1.0759365754475601,EC50 Standard Error, by the legend:Standard error of the EC50 estimation as provided by the drc package.
# ERN2 = tested on: ERN2; parameters: species or system human, MV4-11 + K-562 + COLO205 + SK-N-BE2 + OVCAR-8; conditions: read-out: apparent Kd, n = 1
# CAMK2B = tested on: CAMK2B; parameters: species or system human, MV4-11 + K-562 + COLO205 + SK-N-BE2 + OVCAR-8; conditions: read-out: apparent Kd, compound concentrations: 100 nM and 1000 nM (sheet 'Samples'), n = 1
# CDK12 = tested on: CDK12; parameters: species or system human, MV4-11 + K-562 + COLO205 + SK-N-BE2 + OVCAR-8; conditions: read-out: apparent Kd, compound concentrations: 100 nM and 1000 nM (sheet 'Samples'), n = 1
# EPHA7 = tested on: EPHA7; parameters: species or system human, MV4-11 + K-562 + COLO205 + SK-N-BE2 + OVCAR-8; conditions: read-out: apparent Kd, compound concentrations: 100 nM and 1000 nM (sheet 'Samples'), n = 1
# MAP3K1 = tested on: MAP3K1; parameters: species or system human, MV4-11 + K-562 + COLO205 + SK-N-BE2 + OVCAR-8; conditions: read-out: apparent Kd, n = 1
# MAP3K6 = tested on: MAP3K6; parameters: species or system human, MV4-11 + K-562 + COLO205 + SK-N-BE2 + OVCAR-8; conditions: read-out: apparent Kd, compound concentrations: 100 nM and 1000 nM (sheet 'Samples'), n = 1
# MDN1 = tested on: MDN1; parameters: species or system human, MV4-11 + K-562 + COLO205 + SK-N-BE2 + OVCAR-8; conditions: read-out: apparent Kd, n = 1
# NEK1 = tested on: NEK1; parameters: species or system human, MV4-11 + K-562 + COLO205 + SK-N-BE2 + OVCAR-8; conditions: read-out: apparent Kd, n = 1
# PI4KB = tested on: PI4KB; parameters: species or system human, MV4-11 + K-562 + COLO205 + SK-N-BE2 + OVCAR-8; conditions: read-out: apparent Kd, n = 1
# PIK3CB = tested on: PIK3CB; parameters: species or system human, MV4-11 + K-562 + COLO205 + SK-N-BE2 + OVCAR-8; conditions: read-out: apparent Kd, compound concentrations: 100 nM and 1000 nM (sheet 'Samples'), n = 1
# RIPK3 = tested on: RIPK3; parameters: species or system human, MV4-11 + K-562 + COLO205 + SK-N-BE2 + OVCAR-8; conditions: read-out: apparent Kd, n = 1
# CSNK2A1 = conditions: hek293t cells
# CSNK2A2 = conditions: hek293t cells
# PLK1 = tested on: PLK1; parameters: species or system human, MV4-11 + K-562 + COLO205 + SK-N-BE2 + OVCAR-8; conditions: read-out: apparent Kd, compound concentrations: 100 nM and 1000 nM (sheet 'Samples'), n = 1
# PIM3 = tested on: PIM3; parameters: species or system human, MV4-11 + K-562 + COLO205 + SK-N-BE2 + OVCAR-8; conditions: read-out: apparent Kd, compound concentrations: 100 nM and 1000 nM (sheet 'Samples'), n = 1
# ADRBK1 = tested on: ADRBK1; parameters: species or system human, MV4-11 + K-562 + COLO205 + SK-N-BE2 + OVCAR-8; conditions: read-out: apparent Kd, n = 1
# PRKCZ = tested on: PRKCZ; parameters: species or system human, MV4-11 + K-562 + COLO205 + SK-N-BE2 + OVCAR-8; conditions: read-out: apparent Kd; compound concentrations:100 nM and 1000 nM (sheet 'Samples'); n = 1
# CDK4 = tested on: CDK4; parameters: species or system human, MV4-11 + K-562 + COLO205 + SK-N-BE2 + OVCAR-8; conditions: read-out: apparent Kd, compound concentrations: 100 nM and 1000 nM (sheet 'Samples'), n = 1
# [1] = compound concentrations:100 nM and 1000 nM (sheet 'Samples')
compound,measurement,setting,value
Cc1ccc(Nc2ccnc(Nc3ccc4c(c3)CS(=O)(=O)C4)n2)cc1O.Cl [GW579362A],potency estimated from few doses,"ACVR2B; compound concentrations: 100 nM and 1000 nM (sheet 'Samples'), CATDS: 0.34366648341671902",12.4 nM
TAK659,EC50,AAK1,997 nM
same,Kd,AAK1; read-out: apparent Kd,720 nM
Cc1cccc(Nc2nc(N[C@H]3CCCC[C@H]3N)ncc2C(N)=O)c1.Cl [GSK986310C],potency estimated from few doses,ERN2; [1],1400 nM
Cn1ncc2c(N)ncnc21 [SKF-18267],potency estimated from few doses,CAMK2B; CATDS: 6.4404686092337498E-3,514 nM
same,potency estimated from few doses,CDK12; CATDS: 3.82162717704907E-3,1510 nM
same,potency estimated from few doses,EPHA7; CATDS: 4.1620084388922602E-3,1210 nM
same,potency estimated from few doses,"ERN2; compound concentrations: 100 nM and 1000 nM (sheet 'Samples'), CATDS: 4.8185865403999398E-3",877 nM
same,potency estimated from few doses,"MAP3K1; compound concentrations: 100 nM and 1000 nM (sheet 'Samples'), CATDS: 4.4631882369260602E-3",1030 nM
same,potency estimated from few doses,MAP3K6; CATDS: 4.1891325824414301E-3,1190 nM
same,potency estimated from few doses,"MDN1; compound concentrations: 100 nM and 1000 nM (sheet 'Samples'), CATDS: 5.0398543071368297E-3",801 nM
same,potency estimated from few doses,"NEK1; compound concentrations: 100 nM and 1000 nM (sheet 'Samples'), CATDS: 3.5725639465568099E-3",1820 nM
same,potency estimated from few doses,"PI4KB; compound concentrations: 100 nM and 1000 nM (sheet 'Samples'), CATDS: 8.6005526131726403E-3",328 nM
same,potency estimated from few doses,PIK3CB; CATDS: 8.3047003401232992E-3,345 nM
same,potency estimated from few doses,"RIPK3; compound concentrations: 100 nM and 1000 nM (sheet 'Samples'), CATDS: 3.42256468250394E-3",2080 nM
COc1cc(Nc2ncc3c(C)nc(-c4cc5ccccc5[nH]4)n3n2)cc(OC)c1OC [GW869516X],IC50,"CSNK2A1; read-out: Average, SD, n = 2",446 nM
same,IC50,CSNK2A1; read-out: Rep 1,471 nM
same,IC50,CSNK2A1; read-out: Rep 2,421 nM
same,IC50,"CSNK2A2; read-out: Average, SD, n = 2",319 nM
same,IC50,CSNK2A2; read-out: Rep 1,135 nM
same,IC50,CSNK2A2; read-out: Rep 2,503 nM
CCOC(=O)N1CCC(n2cnc(-c3ccc(F)cc3)c2-c2ccnc(N)n2)CC1 [SB-219952],potency estimated from few doses,EPHA7; CATDS: 8.0080287869844797E-3,1690 nM
COc1ccc(Nc2ncc(C#N)c(Nc3ccccc3C(N)=O)n2)cc1N1CCN(C)CC1.Cl [GSK1558669A],potency estimated from few doses,"NEK1; compound concentrations: 100 nM and 1000 nM (sheet 'Samples'), CATDS: 8.9161421311332902E-3",272 nM
same,potency estimated from few doses,PLK1; CATDS: 1.2041031249847799E-2,113 nM
Cl.NCc1ccc(-c2nc(-c3ccc(Cl)c(O)c3)c(-c3ccncc3)[nH]2)cc1 [SB-476429-A],potency estimated from few doses,RIPK3; [1],1200 nM
Cc1cccc(Nc2nc(N[C@H]3CCNC3)ncc2C(N)=O)c1.Cl [GSK2197149A],potency estimated from few doses,PI4KB; [1],892 nM
O=C(O)C(F)(F)F.O=c1[nH]ccc2nc(N[C@@H]3CCNC3)nc(Nc3ccc4c(c3)S(=O)(=O)CC4)c12 [GSK2181306A],potency estimated from few doses,PIM3; CATDS: 5.1317659487183503E-2,36.4 nM
COc1ccc(-c2cc3c(N)ncnc3o2)cc1 [GW642138X],potency estimated from few doses,"ADRBK1; compound concentrations: 100 nM and 1000 nM (sheet 'Samples'), CATDS: 0.10043155858125399",1820 nM
Cc1cc(-c2ccnc(Nc3cccc(C#N)c3)n2)cc(C)c1O [GSK1440913A],potency estimated from few doses,"ADRBK1; compound concentrations: 100 nM and 1000 nM (sheet 'Samples'), CATDS: 7.8557926604231804E-2",1430 nM
CC(C)Nc1cc(-c2ccc3c(N)n[nH]c3c2)nc(N)n1 [GSK2221681A],potency estimated from few doses,PRKCZ,1520 nM
CC(C)Oc1ccc2c(-c3ccnc(Nc4ccc(N5CCN(C)CC5)cc4)n3)cnn2n1 [GW696155X],potency estimated from few doses,NEK1; [1],1130 nM
O=C(O)C(F)(F)F.O=C(O)C(F)(F)F.O=c1[nH]ccc2nc(N[C@@H]3CCCNC3)nc(Nc3ccc(S(=O)(=O)N4CCOCC4)cc3)c12.O=c1[nH]ccc2nc(N[C@@H]3CCCNC3)nc(Nc3ccc(S(=O)(=O)N4CCOCC4)cc3)c12 [GSK2177277A],potency estimated from few doses,CDK4; CATDS: 6.3800508588872503E-3,1600 nM
COc1cc(Nc2nccc(N3CCC(NC(=O)c4cccc(NC(C)=O)c4)C3)n2)cc(OC)c1OC (stereo not shown) [GSK1379754A],potency estimated from few doses,PIM3; CATDS: 9.0008616948043199E-2,1470 nM
CCn1c(-c2cccnc2O)nc2cnccc21 [SB-736715],potency estimated from few doses,EPHA7; CATDS: 1.2240200797628401E-2,2080 nM
same,potency estimated from few doses,PIK3CB; CATDS: 1.6268370150171501E-2,1100 nM
same,potency estimated from few doses,PIM3; CATDS: 1.44947330035029E-2,1390 nM
same,potency estimated from few doses,"RIPK3; compound concentrations: 100 nM and 1000 nM (sheet 'Samples'), CATDS: 1.26623913156397E-2",1900 nM
Cc1ccccc1C1=C(c2cn(C)c3ccccc23)C(=O)NC1=O [RO0317612-000],potency estimated from few doses,CAMK2B; CATDS: 0.21692870054448801,479 nM
CNCc1ccc(-c2cc(-c3nc(-c4ccc(S(=O)(=O)C(C)C)cc4)cnc3N)on2)cc1 [VE-822],potency estimated from few doses,MAP3K1; [1],1260 nM
COc1cc[nH]c1/C=C1\C(=O)Nc2ccc(F)c(C#CC3(O)CCNCC3)c21.Cl [RO0282986-001],potency estimated from few doses,CAMK2B; CATDS: 2.6528417916085501E-2,123 nM
FC(F)(F)c1ccc(-c2ncn(CCCN3CCOCC3)c2-c2ccncc2)cc1 [SB-217780],potency estimated from few doses,MAP3K6; CATDS: 0.20378278704682301,1720 nM
CCN(CC)Cc1ccc(Nc2nccc(-c3cnn4ncccc34)n2)cc1 [GW780056X],potency estimated from few doses,CDK12; CATDS: 2.2557982772038999E-2,899 nM
same,potency estimated from few doses,CDK4; CATDS: 1.9618421656054302E-2,1420 nM
Cl.Cl.NC(CNC(=O)c1cc(Br)c(-c2ccnc3[nH]ccc23)s1)c1ccccc1.NC(CNC(=O)c1cc(Br)c(-c2ccnc3[nH]ccc23)s1)c1ccccc1 (stereo not shown) [GSK1322949A],potency estimated from few doses,CDK4; CATDS: 3.2269694765046902E-2,1030 nM
same,potency estimated from few doses,"MDN1; compound concentrations: 100 nM and 1000 nM (sheet 'Samples'), CATDS: 2.3593450099353701E-2",2300 nM
same,potency estimated from few doses,PLK1; CATDS: 2.70929722302506E-2,1550 nM
CNc1cc(-c2ccc3c(N)n[nH]c3c2)nc(N)n1 [GSK2224810A],potency estimated from few doses,ACVR2B; [1],1190 nM
CCC(CC)(CC)n1cnc2c(N)ncnc21 [SKF-97620],potency estimated from few doses,"PI4KB; compound concentrations: 100 nM and 1000 nM (sheet 'Samples'), CATDS: 7.0031928225578105E-2",170 nM
same,potency estimated from few doses,PIK3CB; CATDS: 4.8769305637968503E-2,337 nM
same,potency estimated from few doses,PLK1; CATDS: 2.3248772158463601E-2,2300 nM
Nc1nccc(-c2ccc3c(N)n[nH]c3c2)n1 [GSK1034945A],potency estimated from few doses,PRKCZ,1830 nM
CCn1c(-c2nonc2N)nc2cncc(Br)c21 [SB-738004],potency estimated from few doses,PRKCZ,544 nM
NS(=O)(=O)c1ccc(NC=C2C(=O)Nc3ccc4ncsc4c32)cc1 [GW589933X],potency estimated from few doses,CDK12; CATDS: 1.98005897918999E-2,1010 nM
Nc1nc(-c2ccc3c(N)n[nH]c3c2)cc(N2CCCC(NC(=O)c3ccccc3)C2)n1 (stereo not shown) [GSK2286775B],potency estimated from few doses,ADRBK1; [1],2050 nM
same,potency estimated from few doses,ERN2; [1],1580 nM
same,potency estimated from few doses,MDN1; [1],1290 nM
CC(C)N1CC(=O)N(C)c2cnc(Nc3cccc(S(=O)(=O)CCN4CCOCC4)c3)nc21 [BI00009348],potency estimated from few doses,"MAP3K1; compound concentrations: 100 nM and 1000 nM (sheet 'Samples'), CATDS: 5.2672429134220697E-2",1560 nM
same,potency estimated from few doses,MAP3K6; CATDS: 7.2828700738199706E-2,698 nM
